Only some compounds are listed: those with a hit (about 12% of all), similar ones and a draw of the others.
JMJD2A Tudor inh: qHTS Assay for Inhibitors of JMJD2A-Tudor Domain; Potency, µM (doses to about 114 µM), for inactives: at the top dose activity change, negative = inhibition, most hits filed as inhibitors; Lysine-specific demethylase 4A (Homo sapiens), O75164; 390,000 tested, 4.4% active; AlphaScreen JMJD2A-Tudor / H3K4me3 peptide binding; also: % is scaled to controls: 0 for no effect and ±100 for the full control effect; nearly all actives have a fitted effect of over 50% in size
Sfp PPTase inh: qHTS Assay for Inhibitors of Bacillus subtilis Sfp phosphopantetheinyl transferase (PPTase). 4'-phosphopantetheinyl transferase ffp (Bacillus subtilis), Q9F4F7. Biochemical Sfp PPTase activity, qHTS. Potency, µM, for the others: largest response in the series, negative = inhibition, actives largely listed as inhibitors. 310,000 tested, 3.5% active. AID 1490, 2009;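 also: the enzyme is Sfp with the accession as filed and its product quenches rhodamine fluorescence; 0% = enzyme reaction without inhibitor and -100% = no enzyme wells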
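Reaction rates are the 30-min fluorescence difference (ex 525, em 598 nm) in wells containing 15 nM Sfp, 5 uM rhodamine-CoA and 12.5 uM BHQ-2-YbbR at pH 7.6 with 10 mM MgCl2.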
BAZ2B inh: qHTS Assay for Inhibitors of BAZ2B | Bromodomain adjacent to zinc finger domain protein 2B (Homo sapiens), Q9UIF8 | AlphaScreen BAZ2B-H3K14Ac peptide displacement | Potency, µM (titrated, usually from 114 µM), for inactives: at the top dose activity change, negative = inhibition, hits mostly inhibitors | 360,000 tested, 4.4% active; also: % is scaled to controls: 0 for no effect and ±100 for the full control effect; nearly all actives have a fitted effect of over 60% in size
Target sequence (Q9UIF8 whole entry, looked up, the tested form may be a part): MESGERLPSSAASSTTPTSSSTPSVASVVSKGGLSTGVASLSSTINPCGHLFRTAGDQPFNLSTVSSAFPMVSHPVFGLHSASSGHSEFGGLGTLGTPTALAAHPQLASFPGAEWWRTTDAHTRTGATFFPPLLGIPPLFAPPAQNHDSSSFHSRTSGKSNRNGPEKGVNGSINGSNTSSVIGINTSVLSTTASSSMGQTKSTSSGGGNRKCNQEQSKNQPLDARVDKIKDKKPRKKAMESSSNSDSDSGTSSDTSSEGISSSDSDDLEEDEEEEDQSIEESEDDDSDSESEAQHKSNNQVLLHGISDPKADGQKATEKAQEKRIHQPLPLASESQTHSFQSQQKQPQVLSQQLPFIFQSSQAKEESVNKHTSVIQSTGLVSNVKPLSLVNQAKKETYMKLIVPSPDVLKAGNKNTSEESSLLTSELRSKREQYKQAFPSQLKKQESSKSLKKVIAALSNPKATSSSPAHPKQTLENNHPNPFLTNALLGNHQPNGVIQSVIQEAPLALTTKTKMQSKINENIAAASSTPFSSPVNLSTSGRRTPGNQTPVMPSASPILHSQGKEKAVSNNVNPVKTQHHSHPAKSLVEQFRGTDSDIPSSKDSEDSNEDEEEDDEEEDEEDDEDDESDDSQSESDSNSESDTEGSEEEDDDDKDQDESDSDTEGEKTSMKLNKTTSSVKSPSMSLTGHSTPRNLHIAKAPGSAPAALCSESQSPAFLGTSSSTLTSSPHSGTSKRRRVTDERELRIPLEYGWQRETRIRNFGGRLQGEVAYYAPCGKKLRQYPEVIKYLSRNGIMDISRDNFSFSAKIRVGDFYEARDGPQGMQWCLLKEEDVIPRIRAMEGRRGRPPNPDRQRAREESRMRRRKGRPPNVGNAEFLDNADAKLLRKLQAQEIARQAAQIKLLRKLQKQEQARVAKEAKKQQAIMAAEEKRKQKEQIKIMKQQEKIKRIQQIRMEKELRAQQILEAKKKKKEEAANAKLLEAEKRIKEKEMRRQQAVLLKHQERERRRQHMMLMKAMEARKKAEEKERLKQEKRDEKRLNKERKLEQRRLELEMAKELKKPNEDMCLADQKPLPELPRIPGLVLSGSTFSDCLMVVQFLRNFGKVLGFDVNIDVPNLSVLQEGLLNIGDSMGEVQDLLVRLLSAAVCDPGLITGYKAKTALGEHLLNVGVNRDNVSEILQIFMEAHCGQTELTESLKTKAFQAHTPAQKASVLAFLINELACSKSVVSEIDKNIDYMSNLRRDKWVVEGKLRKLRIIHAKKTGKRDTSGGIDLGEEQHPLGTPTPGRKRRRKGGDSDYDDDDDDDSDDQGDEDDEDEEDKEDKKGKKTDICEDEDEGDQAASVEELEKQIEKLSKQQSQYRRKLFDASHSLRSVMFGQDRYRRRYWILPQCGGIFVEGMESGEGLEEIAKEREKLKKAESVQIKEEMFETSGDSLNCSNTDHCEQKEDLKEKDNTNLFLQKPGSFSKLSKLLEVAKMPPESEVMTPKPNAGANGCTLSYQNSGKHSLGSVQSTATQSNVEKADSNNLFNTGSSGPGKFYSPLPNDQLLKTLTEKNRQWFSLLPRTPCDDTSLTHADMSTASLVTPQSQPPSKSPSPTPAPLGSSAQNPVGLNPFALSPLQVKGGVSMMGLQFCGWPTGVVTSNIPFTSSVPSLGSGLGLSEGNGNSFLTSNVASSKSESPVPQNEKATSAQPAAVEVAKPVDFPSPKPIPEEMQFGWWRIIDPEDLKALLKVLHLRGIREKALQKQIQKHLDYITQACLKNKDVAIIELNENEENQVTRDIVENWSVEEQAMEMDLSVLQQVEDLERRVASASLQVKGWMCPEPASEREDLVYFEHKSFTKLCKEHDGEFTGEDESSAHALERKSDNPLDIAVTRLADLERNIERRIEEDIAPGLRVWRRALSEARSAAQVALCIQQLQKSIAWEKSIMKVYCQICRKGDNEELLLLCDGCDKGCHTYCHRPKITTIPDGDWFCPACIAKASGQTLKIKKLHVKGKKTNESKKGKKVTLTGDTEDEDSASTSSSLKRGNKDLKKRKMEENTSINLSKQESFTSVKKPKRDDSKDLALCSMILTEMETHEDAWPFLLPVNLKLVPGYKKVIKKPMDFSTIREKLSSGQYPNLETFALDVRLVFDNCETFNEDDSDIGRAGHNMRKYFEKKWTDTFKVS
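AlphaScreen displacement: compounds (up to 110uM) incubated 30 min at room temperature with a preformed 50 nM BAZ2B/50 nM biotinylated H3K14Ac peptide complex in PBS pH 7.4 with Tween-20. Donor and acceptor beads at 10 ug/mL final added, 20 min light-protected before reading.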
G9a block: qHTS Assay for Inhibitors of Histone Lysine Methyltransferase G9a | G9a H3K9 monomethylation, AlphaScreen, 2 h | Histone-lysine N-methyltransferase EHMT2 (Homo sapiens), Q96KQ7 | AID 504332, 2011 | 350,000 tested, 8.8% active | Potency, µM (top dose mostly 102 µM), for the others: top-dose activity, negative = inhibition, actives largely listed as inhibitors; also: % is scaled to controls: 0 for no effect and ±100 for the full control effect; nearly all actives have a fitted effect of over 75% in size
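Quantitative HTS format: methyltransferase activity on a biotin-tagged H3K9 peptide is measured by AlphaScreen, using a rabbit anti-monomethyl-H3K9 antibody with streptavidin donor and anti-IgG acceptor beads. Final levels are 20 nM enzyme, 500 nM peptide, 20 uM SAM; 2 h RT.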
HP1b binding inh: HTS for Inhibitors of HP1-beta Chromodomain Interactions with Methylated Histone Tails; 390,000 tested, 0.56% active; Potency, µM (series often up to 114 µM), for the others: at the highest dose activity change, negative = inhibition, hits mostly inhibitors; Chromobox protein homolog 1 (Homo sapiens), P83916; AlphaScreen HP1-beta / biotin-H3K9me3 peptide binding; also: nearly all actives have a fitted effect of over 70% in size
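HP1-beta protein (50 nM final) preincubated 30 min at room temperature with biotinylated H3(1-18)K9me3 peptide (50 nM) in PBS pH 7.4, 0.01% Tween-20, then compound added for 30 min. AlphaScreen streptavidin donor/nickel chelate acceptor beads (10 ug/mL final), 30 min dark, luminescence read.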
Active calls of the source: *; ? = inconclusive; . = no result shown; ! = a repeat was not active; [ ] = another dose, or the depositor's remark. Calls follow the shape of the dose curve; as a rule, active = well fitted curve in the direction sought with a large enough effect; inconclusive = small, poorly fitted or top-dose-only effect, or another doubt; inactive = no such curve, though single readings can be large; an effect the other way counts as inactive or inconclusive. Potency is read from the fitted curve at half-maximal effect.

SMILES	JMJD2A Tudor inh	Sfp PPTase inh	BAZ2B inh	G9a block	HP1b binding inh
Cc1ccc(N2C(=O)CC(=O)NC2=O)cc1Cl	-7%	-7%	-14%	.	38%
Cc1cccc(N2C(=O)/C(=C/c3ccc(N4CCN(C)CC4)o3)C(=O)NC2=S)c1C	?	63µM*	-63%	45µM*	-32%
CC/C(=N\NC(=O)c1ccccc1O)c1c(O)n(C2CCCCC2)c(=O)[nH]c1=O	-33%	11%	-2%	?	8%
O=C1NC(=O)N(c2ccc(Br)cc2)C(=O)/C1=C/c1ccsc1	-22%	32µM*	14%	20µM*	27%
Cn1c(O)c(/C=C/C=Nc2ccccc2)c(=O)n(C)c1=S	-14%	-11%	-1%	45µM*	24%
CN1C(=O)[C@]23CC4=CC=C[C@H](O)[C@H]4N2C(=O)[C@@]1(CO)SS3	.	2.5µM*	.	.	.
O=[N+]([O-])C(Br)(CO)CO	.	8.9µM*	.	1.8µM*	.
C(#CCN1CCOCC1)COCC#Cc1ccccc1	?	15%	?	?	37%
Fc1ccccc1N1CCN(Cc2ccc3c(c2)OCO3)CC1	3.5µM*	?	35µM*	7.9µM*	?
CCOC(=O)CC1=C(C(=O)OCC)C2(C(=O)N1CC(=O)OC)C(C#N)=C(N)Oc1ccccc12 (centres undefined)	-15%	13%	?	27%[12.7 µM]	4%
CN1C2CC(OC(=O)C(CO)c3ccccc3)CC1C(O)C2 (centres undefined)	.	-7%	.	-38%[2.33 µM]	.
CSc1ccc(C(=O)C(C)(C)N2CCOCC2)cc1	6%	8%	5%	12%[59 µM]	59%
CCCS(=O)(=O)N1CCCC(C(=O)N2CCC3(CC2)OCCO3)C1 (centres undefined)	-13%	16%	0%	.	24%
CCN1C(=O)C(=C2C=C(C)OC(C)=C2)C(=O)N(CC)C1=S	-8%	14%	-25%	-17%	22%
COc1cccc(C(=O)C2CCCN(Cc3cccc4c3OCO4)C2)c1 (centres undefined)	-23%	-3%	?	.	19%
CN1CC(C(=O)c2ccc(Cl)cc2)C(c2ccc(N(C)C)cc2)C1 (centres undefined)	50µM*	2%	35µM*	35µM*	-36%
CCN(CCNc1ccc([N+](=O)[O-])c2cccnc12)S(=O)(=O)c1ccc(Cl)cc1	-20%	-29%	-12%	.	-6%
Cc1cccc(C2=NCC(=O)N(CC(=O)NCc3ccco3)c3sc4c(c32)CCCC4)c1	50µM*	22µM*	45µM*	?	-22%
CCN(CC)S(=O)(=O)c1ccc(C(=O)NC2CN3CCC2CC3)cc1 (centres undefined)	5%	2%	-4%	25%	27%
C=CCn1c(O)c(C(C)=Nc2cccc(C(=O)O)c2)c(=O)[nH]c1=O	1%	-2%	-37%	50µM*	17%
COc1ccc(/C=C/C(=O)NC(=S)N2C[C@H]3C[C@H](C2)c2cccc(=O)n2C3)cc1OC	-20%	-18%	-31%	35µM*	22%
ClC1=C(Cl)C2(Cl)C(CBr)CC1(Cl)C2(Cl)Cl (centres undefined)	.	-1%	.	0%[12.7 µM]	.
CCCCCCCCCC[N+](C)(C)CCCCCCCCCC	.	?	.	7%[59 µM]	.
CC1(C)C2C[C@@H](O)[C@]3(C)C(CC[C@@]4(C)[C@H](c5ccoc5)C[C@H]5O[C@]543)[C@@]2(C)[C@@H](O)C[C@H]1O (some centres undefined)	.	-24%	.	.	.
CCCCn1c(O)c(C=NCCN2CCCCC2)c(=O)[nH]c1=O	-5%	13%	-2%	79µM*	14%
SMILES	JMJD2A Tudor inh	Sfp PPTase inh	BAZ2B inh	G9a block	HP1b binding inh
CCN(CC)P(=S)(c1c(C)nc2ccccn12)c1c(C)nc2ccccn12	-12%	50µM*	-4%	14µM*	-25%
O=C1NC(=S)NC(=O)C1C(=O)Nc1ccccc1	.	-18%	.	.	.
CCn1c(=O)n(CC(=O)N2CCC3(CC2)OCCO3)c(=O)c2ccccc21	-13%	1%	12%	-7%[2.33 µM]	23%
O=C1NC(=S)NC(=O)C1=Cc1ccc(Br)s1	28µM*	16µM*	56µM*	.	?
C=CCn1c(O)c(C(CC)=Nc2ccc(N(C)C)cc2)c(=O)[nH]c1=O	-13%	50µM*	?	.	25%
Cc1c(O)c(O)cc2c1CC=C1[C@]3(C)CC[C@]4(C)CC[C@@](C)(C(=O)O)CC4[C@]3(C)CC[C@]12C (some centres undefined)	.	-9%	.	.	.
N[C@@H](Cc1ccc(N(CCCl)CCCl)cc1)C(=O)O	-27%	?	-27%	7.9µM*	25%
CN1CCc2nc(CO)c(CO)cc2C1	.	4%	.	.	.
C=C(C)[C@]12C[C@@H](C)[C@@]34OC(Cc5ccccc5)(O[C@@H]1[C@@H]3C=C(COC(=O)Cc1cc(I)c(O)c(OC)c1)C[C@]1(O)C(=O)C(C)=C[C@@H]41)O2	.	34%	.	-4%[59 µM]	.
CCOc1ccc(NC(=O)N2C[C@H]3C[C@@H](C2)c2cccc(=O)n2C3)cc1	-4%	10%	-23%	-37%	12%
COc1ccc(N2C(=O)CC(N3CC=C(c4ccccc4)CC3)C2=O)cc1 (centres undefined)	-23%	4%	-11%	10µM*	0%
COc1ccc(CN2CCN(C(=O)Cc3ccccc3)CC2)cc1Br	25µM*	89µM*	?	.	?
O=S1(=O)N(CCN2CC=C(c3c[nH]c4cc(F)ccc34)CC2)c2cccc3c2N1CCC3	?	.	?	30µM*!	-17%
CCCC(=O)c1c(O)[nH]c(=O)[nH]c1=O	18µM*	1%	?	-34%[12.7 µM]	19%
N=C1c2ccccc2CN1CC(=O)c1ccccc1	-6%	10%	-2%	-2%[59 µM]	18%

Source: PubChem (National Center for Advancing Translational Sciences (NCATS))
